“And” between values parts separate entries of the source, which are not always exact repeats. Equal entries are not always repeated. In all, about 5,500 compounds went through this assay and about 2,000 (36%) were called active. Roughly 18% stayed inconclusive and do not appear here. Rule as the data show it: active = normalized growth mostly below about 0.91 (no sharp cut-off); inconclusive = no clear call, values can overlap the other calls; inactive = mostly above about 0.92. The list shows a part of the results.
Experiment: chemical genetic growth profiling, strain panel (AID 1159580);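 also: tested at 20 µM; growth read once vehicle control cultures reached saturation at 30 °C; 1 = growth at the plate median or of vehicle wells; lower values mean less growth of the strain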
Conditions: growth OD
[1] = S. cerevisiae deletion strains, locus YAL013W, strain DEP1, stronger effect = lower value
[2] = S. cerevisiae deletion strains, locus YBR229C, strain ROT2, stronger effect = lower value
[3] = S. cerevisiae deletion strains, locus YCL061C, strain MRC1, stronger effect = lower value
[4] = S. cerevisiae deletion strains, locus YDL101C, strain DUN1, stronger effect = lower value
[5] = S. cerevisiae deletion strains, locus YDR150W, strain NUM1, stronger effect = lower value
[6] = S. cerevisiae deletion strains, locus YEL061C, strain CIN8, stronger effect = lower value
[7] = S. cerevisiae deletion strains, locus YGR078C, strain PAC10, stronger effect = lower value
[8] = S. cerevisiae deletion strains, locus YHR030C, strain SLT2, stronger effect = lower value
[9] = S. cerevisiae deletion strains, locus YHR087W, strain rtc3, stronger effect = lower value
[10] = S. cerevisiae deletion strains, locus YJR043C, strain POL32, stronger effect = lower value
[11] = S. cerevisiae deletion strains, locus YJR075W, strain HOC1, stronger effect = lower value
[12] = S. cerevisiae deletion strains, locus YKL190W, strain CNB1, stronger effect = lower value
[13] = S. cerevisiae deletion strains, locus YLR039C, strain RIC1, stronger effect = lower value
[14] = S. cerevisiae deletion strains, locus YLR058C, strain SHM2 (second series), stronger effect = lower value
[15] = S. cerevisiae deletion strains, locus YLR085C, strain ARP6, stronger effect = lower value
[16] = S. cerevisiae deletion strains, locus YLR262C, strain YPT6, stronger effect = lower value
[17] = S. cerevisiae deletion strains, locus YML094W, strain GIM5, stronger effect = lower value
[18] = S. cerevisiae deletion strains, locus YMR219W, strain ESC1, stronger effect = lower value
[19] = S. cerevisiae deletion strains, locus YMR263W, strain SAP30, stronger effect = lower value
[20] = S. cerevisiae deletion strains, locus YNL153C, strain GIM3, stronger effect = lower value
[21] = S. cerevisiae deletion strains, locus YNL298W, strain CLA4 (second series), stronger effect = lower value
[22] = S. cerevisiae deletion strains, locus YNL322C, strain KRE1, stronger effect = lower value
[23] = S. cerevisiae deletion strains, locus YNR030W, strain Alg12, stronger effect = lower value
[24] = S. cerevisiae deletion strains, locus YOL006C, strain TOP1, stronger effect = lower value
[25] = S. cerevisiae deletion strains, locus YPL055C, strain LGE1, stronger effect = lower value
[26] = S. cerevisiae deletion strains, locus YPL241C, strain CIN2, stronger effect = lower value
[27] = S. cerevisiae deletion strains, locus YPR135W, strain CTF4, stronger effect = lower value
[28] = S. cerevisiae deletion strains, locus YMR307W, strain GAS1, stronger effect = lower value

Measured: normalized growth

O=c1oc2ccccc2cc1[N+](=O)[O-]
active: [1] 0.0574 | [2] 0.0595 | [3] 0.0567 | [4] 0.0763 | S. cerevisiae deletion strains, locus YDL134C, strain PPH21, stronger effect = lower value 0.049 | [5] 0.0585 | [6] 0.0579 | S. cerevisiae deletion strains, locus YGR052W, strain FMP48, stronger effect = lower value 0.114 | [7] 0.0524 | S. cerevisiae deletion strains, locus YGR229C, strain SMI1, stronger effect = lower value 0.0596 | [8] 0.0818 and 0.0892 | S. cerevisiae deletion strains, locus YHR079C, strain IRE1, stronger effect = lower value 0.106 | S. cerevisiae deletion strains, locus YHR082C, strain KSP1, stronger effect = lower value 0.105 | [9] 0.0624 | S. cerevisiae deletion strains, locus YJL095W, strain BCK1, stronger effect = lower value 0.104 | [10] 0.0547 | S. cerevisiae deletion strains, locus YJR066W, strain TOR1, stronger effect = lower value 0.102 | [11] 0.0787 | S. cerevisiae deletion strains, locus YKL171W, strain NNK1, stronger effect = lower value 0.106 | [12] 0.0491 | S. cerevisiae deletion strains, locus YKL203C, strain TOR2, stronger effect = lower value 0.0901 | [13] 0.0723 | [14] 0.0528 | [15] 0.071 | S. cerevisiae deletion strains, locus YLR113W, strain HOG1, stronger effect = lower value 0.137 | [16] 0.0758 | [17] 0.0733 | [18] 0.0518 | [19] 0.0584 | [20] 0.057 | S. cerevisiae deletion strains, locus YNL183C, strain NPR1, stronger effect = lower value 0.119 | S. cerevisiae deletion strains, locus YNL207W, strain RIO2, stronger effect = lower value 0.0939 | [21] 0.0711 | [22] 0.0611 | [23] 0.0702 | [24] 0.0751 | S. cerevisiae deletion strains, locus YOR119C, strain RIO1, stronger effect = lower value 0.0989 | S. cerevisiae deletion strains, locus YOR231W, strain MKK1, stronger effect = lower value 0.106 | [25] 0.0749 | [26] 0.0745 | S. cerevisiae deletion strains, locus YPL256C, strain CLN2, stronger effect = lower value 0.0976 | [27] 0.155 | S. cerevisiae strains, strain wild type, stronger effect = lower value 0.0506

COc1cc2c(CCNC(C)=O)c[nH]c2cc1O
inactive: [1] 1.02 | S. cerevisiae deletion strains, locus YAL040C, strain CLN3, stronger effect = lower value 1.01 | S. cerevisiae deletion strains, locus YCL061C, strain MRC1 (second series), stronger effect = lower value 1.01 | [5] 1.01 | S. cerevisiae deletion strains, locus YDR363W, strain ESC2, stronger effect = lower value 1.02 | S. cerevisiae deletion strains, locus YER002W, strain NOP16, stronger effect = lower value 1.02 | [7] 1 | [11] 1.02 | [28] 1 | S. cerevisiae deletion strains, locus YNL128W, strain TEP1, stronger effect = lower value 1.02 | S. cerevisiae deletion strains, locus YNL175C, strain NOP13, stronger effect = lower value 0.998 | S. cerevisiae deletion strains, locus YNL197C, strain WHI3, stronger effect = lower value 1.02 | S. cerevisiae deletion strains, locus YNL224C, strain SQS1, stronger effect = lower value 0.996 | S. cerevisiae deletion strains, locus YOR083W, strain WHI5 (second series), stronger effect = lower value 1 | [25] 1.02

CC(=O)NC(CCC(=O)O)C(=O)O (stereo unspecified)
inactive: [1] 0.985 | [2] 0.966 | [3] 0.984 | [4] 0.96 | [5] 0.974 | [6] 0.975 | [7] 0.983 | [8] 0.973 | [10] 0.976 | [11] 0.99 | [12] 0.99 | [13] 0.978 | [14] 0.981 | [15] 0.975 | [16] 1.01 | [17] 0.981 | [18] 0.975 | [19] 0.987 | [28] 1.1 | [20] 0.978 | [21] 0.984 | [22] 0.984 | [23] 1.02 | [24] 0.964 | [25] 1.03 | [26] 0.973 | [27] 0.969
active: [9] 1.13 [resistant]
